Source: PubChem BioAssay (National Center for Advancing Translational Sciences (NCATS))
Most compounds without a hit are left out; they make up all but 3.8% or so of the library.
HT1080 IDH1KD tx: toxicity to HT-1080 IDH1 knockdown cells (counter line). HT-1080 IDH1 knockdown viability, ATP luminescence, 48 h. 2% of 360,000 active. Potency, µM (top dose mostly 46.1 µM), inactives show at the highest dose activity, negative = toxicity, most hits filed as cytotoxic. AID 686971;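 note: 0% = DMSO wells and -100% = cell-free medium wells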
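% activity derives from luminescence (CellTiter-Glo), normalised to DMSO and no-cell wells. HT-1080-IDH1KD cells, 750/well, had 48 h compound exposure at 37 °C.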
HepG2 viability: kills HepG2 cells in TGF-b inhibitor counter-screen. Potency, µM (top dose mostly 46.1 µM), for inactives: at the highest dose activity change, negative = cytotoxicity, hits mostly cytotoxic. 0.76% of 410,000 active. HepG2 CAGA-GFP viability, ATP luminescence, 18 h
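CellTiter-Glo luminescence gave cytotoxicity after 18 hours at 37 degrees C. The cells were HepG2 CAGA-GFP in 1% FBS DMEM, stimulated with 500 pg/mL TGF-beta after compound addition. %Activity was normalised to no-cell wells (complete cell-killing) and DMSO (no toxicity), and curves were fitted and classified.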
HT1080NT lethal: kills 2HG-producing HT-1080-NT fibrosarcoma cells | Potency, µM (highest dose often 46.1 µM), for inactives: at the highest dose activity, negative = less viability, usual class: cytotoxic | HT-1080-NT fibrosarcoma viability, CellTiter-Glo ATP luminescence, 48 h | 1.6% of 360,000 active;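 note: NT is the 2HG producing partner of a matched IDH1 knockdown line; 0% = DMSO-treated cells and -100% = media-only wells without cells; nearly all actives have a fitted effect of over 55% in size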
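Viability by CellTiter-Glo luminescence after 48 h compound exposure at 37C of HT-1080-NT cells (750/well, RPMI, 5% FBS). % activity scaled between DMSO wells and medium-only wells, then curve-fitted and categorized by curve class.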
S2 tox: cell viability loss in ATXN counter-screen; S2 cells (HEK-293 line with an ATXN2-luciferase reporter) viability, CellTiter-Fluor protease fluorescence, 24 h; Potency, µM (series often up to 56.7 µM), most hits filed as cytotoxic; 0.49% of 400,000 active; AID 651635; note: nearly all actives have a fitted effect of over 40% in size
ATXN2 expr inh: reduces ATXN2 reporter expression in HEK-293 cells; 0.72% of 360,000 active; HEK-293 ATXN2-luciferase reporter, luminescence, 24 h; Potency, µM (highest dose often 57 µM), without a hit: top-dose activity change, negative = inhibition, most hits filed as inhibitors; note: % is set by controls: 0 for no effect and ±100 for the full control effect; nearly all actives have a fitted effect of over 55% in size
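qHTS (up to 57 uM final) was run with 24 h compound exposure of reporter cells at 37 °C. Each well was multiplexed: SteadyGlo luminescence measured ATXN2-luciferase expression after a fluorogenic Gly-Phe-AFC viability readout (25 uM final).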
TGFb inhibitor: blocks TGF-b signaling; HepG2 CAGA-GFP TGF-b/SMAD3 reporter, GFP fluorescence, 18 h; TGF-beta stimulated, 500 pg/mL final; Potency, µM (doses to about 46.1 µM), for inactives: at the highest dose activity, negative = inhibition, hits mostly inhibitors; 1.2% of 410,000 active; note: % is set by controls: 0 for no effect and ±100 for the full control effect; nearly all actives have a fitted effect of over 65% in size
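First, reporter cells (HEPG2 CAGA-GFP) rested 2 h at 37 degrees C. Next, compounds were pinned in and TGF-beta added to 500 pg/mL final. After 18 h, GFP was imaged per cell and summed per well.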
* hit, by the source's call; ! = a repeat was not active; [ ] = remark or other dose. Calls come from the whole dose curve; as a rule, active = well fitted curve in the direction sought with a large enough effect; inconclusive = small, poorly fitted or top-dose-only effect, or another doubt; inactive = no such curve, though single readings can be large; an effect the other way counts as inactive or inconclusive. Potency is the fitted concentration of half-maximal effect.

What do the screens show for `Oc1cc(NCc2ccc(Cl)cc2)cc2cccnc12`?
HepG2 viability: -45%; S2 tox: inactive; ATXN2 expr inh: -2%; TGFb inhibitor: -27%

How did COc1cc(=O)n2c(c1C(=O)N(C)Cc1nonc1C)CCN(Cc1ccc(F)cc1)CC2 do in these assays?
S2 tox: inactive

What do the screens show for `O=C(Nc1ccccc1Br)c1cnn2c1NC(=C1CC1)C=C2C(F)F`?
HT1080 IDH1KD tx: 25%; HT1080NT lethal: 2%

What do the screens show for `NC(=S)N/N=C/c1ncc(C(F)(F)F)cc1Cl`?
HT1080 IDH1KD tx: 5.2µM*; HepG2 viability: -53%; HT1080NT lethal: 10µM*; S2 tox: 14µM*; ATXN2 expr inh: 7.9µM*; TGFb inhibitor: 4.5µM*

What do the screens show for `O=C(O)c1ccc(N/N=C/C2=C(N3CCOCC3)C(=C\c3ccccc3)/CC2)cc1`?
HT1080 IDH1KD tx: 15µM*; HepG2 viability: -39%; HT1080NT lethal: 15µM*; S2 tox: inactive; ATXN2 expr inh: 9%; TGFb inhibitor: inconclusive

How did Cc1cc(Cl)ccc1NS(=O)(=O)c1ccc2c(c1)CC(C)N2C(=O)C1CCC1 (configuration not stated) do in these assays?
HepG2 viability: -22%; S2 tox: inactive; ATXN2 expr inh: -28%; TGFb inhibitor: 11µM*

Results for Cc1ccc2nc(CSc3nnc(NC(=O)C(C)C)s3)cc(=O)n2c1 ?
HepG2 viability: 20%; TGFb inhibitor: 8%

Results for Cc1cc(C)cc(C(O)c2ncc(-c3ccccc3Cl)[nH]2)c1 (configuration not stated) ?
HT1080 IDH1KD tx: 21µM*; HepG2 viability: -33%; HT1080NT lethal: inconclusive; S2 tox: inconclusive; ATXN2 expr inh: -20%; TGFb inhibitor: inconclusive

What do the screens show for `COc1ccc(N2C(=O)CC(Sc3nc4c(cc3C#N)CCC4)C2=O)cc1` (configuration not stated)?
HT1080 IDH1KD tx: 18%; HepG2 viability: -9%; HT1080NT lethal: inconclusive; S2 tox: inactive; ATXN2 expr inh: 36%; TGFb inhibitor: -22%

How did O=C(c1cccc(Cl)c1)N1CCC(=O)N([C@H](COCc2cccc(Cl)c2)Cc2ccccc2)CC1 do in these assays?
HT1080 IDH1KD tx: 16µM*; HT1080NT lethal: inconclusive; S2 tox: inconclusive; ATXN2 expr inh: inconclusive

Results for O=C(NC(NC(=S)Nc1ccccc1)C(Cl)(Cl)Cl)c1cccc(Cl)c1 (configuration not stated) ?
HT1080 IDH1KD tx: inconclusive; HepG2 viability: 13µM*; HT1080NT lethal: inconclusive; S2 tox: inactive; ATXN2 expr inh: inconclusive; TGFb inhibitor: 4.5µM*

What do the screens show for `CC(C)c1ccc2occ(CC(=O)Nc3cccc(C(F)(F)F)c3)c2c1`?
HepG2 viability: -74%; S2 tox: inconclusive; ATXN2 expr inh: 0%; TGFb inhibitor: inconclusive

What do the screens show for `CCC(=O)N1CCN(c2ccnc3cc(Cl)ccc23)CC1`?
HT1080 IDH1KD tx: 2%; HepG2 viability: -9%; HT1080NT lethal: -8%; S2 tox: inconclusive; ATXN2 expr inh: inconclusive; TGFb inhibitor: -3%

How did CCOC(=O)N1CCN(S(=O)(=O)c2ccc(C(=O)Nc3sc4c(c3C(N)=O)CCN(CC)C4)cc2)CC1 do in these assays?
HT1080 IDH1KD tx: inconclusive; HepG2 viability: -29%; HT1080NT lethal: inconclusive; S2 tox: inactive; ATXN2 expr inh: -18%; TGFb inhibitor: 6%

Results for Cn1c(SCc2ccc(C(C)(C)C)cc2)nnc1C1COc2ccccc2O1 (configuration not stated) ?
HT1080 IDH1KD tx: inconclusive; HepG2 viability: -2%; HT1080NT lethal: -9%; S2 tox: inactive; ATXN2 expr inh: inconclusive; TGFb inhibitor: 22µM*

What do the screens show for `O=S(=O)(NC1c2cccc3cccc(c23)C1N1CCNCC1)c1ccc(Cl)cc1` (configuration not stated)?
HT1080 IDH1KD tx: 21µM*; HepG2 viability: -63%; HT1080NT lethal: 18µM*; S2 tox: inconclusive; ATXN2 expr inh: -17%[11.3 µM]; TGFb inhibitor: inconclusive

What do the screens show for `Cc1ccc2[nH]c3c(NCCN4CCOCC4)ncnc3c2c1`?
HT1080 IDH1KD tx: -16%; HepG2 viability: 2%; HT1080NT lethal: -8%; S2 tox: inactive; ATXN2 expr inh: -23%; TGFb inhibitor: -3%

What do the screens show for `COc1ccc(CCN=C(N)C(C)c2ccccc2)cc1OC` (configuration not stated)?
HT1080 IDH1KD tx: 3%; HepG2 viability: 4%; HT1080NT lethal: 7%; S2 tox: inactive; ATXN2 expr inh: -15%; TGFb inhibitor: -10%

What do the screens show for `CCc1nn(CC(=O)N2CCN(c3ccc(OC)cc3)CC2)c(=O)c2cc3sccc3n12`?
HepG2 viability: -10%; TGFb inhibitor: inconclusive

Results for CCCCOc1cccc(C(=O)Nc2ccc(NC(=O)c3cccs3)cc2)c1 ?
HT1080 IDH1KD tx: 15µM*; HepG2 viability: -45%; HT1080NT lethal: 21µM*; S2 tox: 18µM*; ATXN2 expr inh: inconclusive; TGFb inhibitor: -22%

What do the screens show for `O=C(c1nnsc1S(=O)c1ccc(Cl)cc1)N1CCOCC1` (configuration not stated)?
HT1080 IDH1KD tx: inconclusive; HepG2 viability: -98%; HT1080NT lethal: 13µM*; ATXN2 expr inh: 5%[11.3 µM]; TGFb inhibitor: inconclusive

Results for COc1ccc(Nc2ncnc3sc(-c4ccccc4)cc23)cc1OC ?
HT1080 IDH1KD tx: -11%; HepG2 viability: -29%; HT1080NT lethal: -12%; S2 tox: inactive; ATXN2 expr inh: -5%; TGFb inhibitor: 5%

Results for CCN1CCN(c2cc(-c3ccccc3)nc3cc(-c4cccc(F)c4)nn23)CC1 ?
HT1080 IDH1KD tx: inconclusive; HepG2 viability: -116%; HT1080NT lethal: 23µM*; ATXN2 expr inh: inconclusive; TGFb inhibitor: inconclusive

What do the screens show for `O=C(NC(c1ccccc1)c1ccsc1)C1CCN(CCOc2ccc(Cl)cc2Cl)CC1` (configuration not stated)?
HT1080 IDH1KD tx: 16µM*; HepG2 viability: -95%; HT1080NT lethal: 18µM*; ATXN2 expr inh: inconclusive; TGFb inhibitor: inconclusive
